From ChEMBL document CHEMBL3988442, “University of Dundee, Small-Polar-MMV Screening Library” (2021) come the findings set out here.

The target in the experiment is AMP-activated protein kinase, AMPK (Homo sapiens) (UniProt P54646+O43741+P54619+Q9UGJ0+Q9Y478+Q13131+Q9UGI9). Put plainly: AMP-dependent Kinase enzyme assay. An in vitro enzyme assay that detects ADP turnover that is directly proportional to AMPK activity. This uses naive AMPK that is activated during the assay with MK-8722. The format is functional. The arrangement: scale not given: direction of the effect not stated beside the values. The note with it: 30 µM.
Take `Cc1ccccc1-c1noc(-c2ccc(NCC3COCCO3)nc2)n1` (stereo not given): the Percent Effect was determined as 6.52%.

`CCCN1CCC(NCc2cccc(CN3CCOC(C)C3)c2)CC1` (stereo not given): the Percent Effect was -4.13%.

On to `CCCN(CCO)S(=O)(=O)c1ccc2[nH]c(=O)[nH]c2c1`, for which the Percent Effect is -3.64%.

Take `COc1ncc(NCc2ccc(F)cc2)cc1C(N)=O`: the Percent Effect was determined as 5.39%.

As for `Cc1cc(NCCc2nc(C)c[nH]2)nc(-c2ccccc2O)n1`, the Percent Effect was found to be 17.8%.

On to `Cc1cc(C[S+]([O-])Cc2ccccc2F)on1` (stereo not given), for which the Percent Effect was determined as 6.4%.

For `CN(C)c1cccc(C(=O)Nc2cnn(Cc3ccncc3)c2)c1`, the Percent Effect was -4.34%.

Consider `O=C(CN1CC(c2ccccc2)CC1=O)N1CCC(c2ncc[nH]2)CC1` (stereo not given), for which the Percent Effect came to 2.5%.

For the molecule `CCc1onc(C)c1C(=O)N1CCN(c2ncc3c(n2)CCOC3)CC1`, the Percent Effect was found to be 13%.

Consider `CN(C(=O)c1ccccn1)c1nnc(C2CCOC2)s1` (stereo not given), for which the Percent Effect is 9.22%.

Consider `CC(OCC1CC1)C(=O)NCCC(=O)Nc1ccccn1` (stereo not given), for which the Percent Effect came to 12.4%.

`COc1cccc(C(C(=O)O)N2CCSCC2)c1F` (stereo not given): the Percent Effect is -1.18%.

`O=C(CCNCc1cccc2c1OCCCO2)NC1CCCC1`: the Percent Effect is -8.82%.

For `CN(C)c1ncccc1NC(=O)COCC1CC1`, the Percent Effect came out at 2.89%.

As for `O=C(C1CCCOC1)N1CCN(CC(F)(F)F)c2ccccc21` (stereo not given), the Percent Effect was determined as 6.14%.

With `O=C(Cc1nc(-c2ccncc2)n[nH]1)NCCCN1CCOCC1`, the Percent Effect is -0.0149%.

With `CCC[C@@H]1CN(Cc2ccc(C(F)(F)F)nc2)C[C@H]1NS(C)(=O)=O`, the Percent Effect was 4.44%.

Consider `Cc1ccc(N2CCCC(Nc3nn4cc(C)nc4s3)C2)nn1` (stereo not given), for which the Percent Effect was determined as 8.12%.

Take `O=C(CN1CC(c2ccccc2)CC1=O)N1CCN(c2nccs2)CC1` (stereo not given): the Percent Effect worked out at 15.4%.

As for `CN(C)C(=O)c1ccccc1NC(=O)N[C@@H]1c2ccccc2C[C@@H]1O`, the Percent Effect was determined as 3.27%.

On to `CNS(=O)(=O)c1ccc(CN2CCN3CCNC(=O)C3C2)cc1` (stereo not given), for which the Percent Effect was -3.21%.

Take `CCOC(=O)C1(O)CCN(C(=O)Nc2ccc(CC)cc2)CC1`: the Percent Effect came out at 0.524%.

Take `COc1ccccc1CC(=O)N(C)Cc1cc(C)on1`: the Percent Effect was -2.06%.

Consider `CSc1nsc(NC(=O)N(C)Cc2ccc3c(c2)OCO3)n1`, for which the Percent Effect was 0.417%.

Consider `N#Cc1cccnc1N1CCC(Nc2ccccc2)C1` (stereo not given), for which the Percent Effect came out at 4.61%.

Take `Cc1ccc(-c2cc(CN(CC(N)=O)CC(C)C)on2)cc1`: the Percent Effect is -6.41%.

For the molecule `Cc1nccn1CCCN1CCC(c2nccn2CC2CCC2)CC1`, the Percent Effect was -9.78%.

Consider `Cn1cc(CN2CCOC(Cc3cccc(F)c3)C2)cn1` (stereo not given), for which the Percent Effect came to 4.61%.

For the molecule `CSCC(=O)N1CCN(CC(O)C(C)(C)C)CC1` (stereo not given), the Percent Effect was -3.62%.

In the case of `CC(C)[C@@H]1CN(C(=O)CN(C)Cc2ccccc2)C[C@H]1C(=O)O`, the Percent Effect is 2.94%.

On to `COCC(C)(O)CNC(=O)c1cc(-c2ccc(F)cc2)nn1C` (stereo not given), for which the Percent Effect was 2.75%.

As to `COc1ccc(OCc2nc3cc4c(cc3c(=O)o2)OCCCO4)cc1`, the Percent Effect is -6.13%.

In the case of `Cc1cc(N2CCC(n3cc(CCCO)nn3)CC2)ccn1`, the Percent Effect turned out to be 2.02%.

Regarding `O=C1CCCCCN1Cc1cccc(OC(F)F)c1`, the Percent Effect worked out at 3.82%.

For the molecule `CCCC1(CO)CCCN(C(=O)CNC(C)=O)C1` (stereo not given), the Percent Effect was -1.86%.

On to `CC(C)CN(C(=O)Nc1cccc(C(=O)N(C)C)c1)C1CC1`, for which the Percent Effect is 0.783%.

With `CCn1nc(C(C)C)cc1C(=O)NCC1CCCN(c2ccccn2)C1` (stereo not given), the Percent Effect is 6.64%.

With `Cc1ccc(C(=O)N(C)CC(=O)N2CCCC2)c(C)c1`, the Percent Effect is -2.76%.

In the case of `C=C(C)Cn1nc(C)c(CN2CCN(C3CCCCC3)C(=O)C2)c1C`, the Percent Effect was 10.7%.

For `CCOCCN1CCN(c2ccc(C#N)cn2)CC1`, the Percent Effect came out at 1.16%.
